For assay [1], the target named is Cytochrome P450 1A2 (Homo sapiens) (UniProt P05177). The assay can be described thus: p450-cyp1a2 (AID 410; calls by dose curve; note: potency is the fitted concentration of half-maximal effect). The gist of the method:
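Luminescent readout of luciferin formed from Luciferin-ME by human CYP1A2; data normalized against complete inhibition by 57 uM furafylline. Enzyme 20nM, substrate 100uM at Km, 100mM KPO4 buffer, 60 min reaction at room temperature.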

In assay [2] the target is Glucocorticoid receptor (Homo sapiens) (UniProt P04150). In words: GR-GFP Redistribution (AID 450;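 active = compounds whose dose series gives a full or clear partial fitted curve of increased nuclear translocation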; note: potency is the fitted concentration of half-maximal effect). As to conditions: U2OS GR-GFP nuclear translocation, laser cytometry, 2 h.
Sequence of Glucocorticoid receptor (Homo sapiens) (P04150 whole entry, looked up, the tested form may be a part): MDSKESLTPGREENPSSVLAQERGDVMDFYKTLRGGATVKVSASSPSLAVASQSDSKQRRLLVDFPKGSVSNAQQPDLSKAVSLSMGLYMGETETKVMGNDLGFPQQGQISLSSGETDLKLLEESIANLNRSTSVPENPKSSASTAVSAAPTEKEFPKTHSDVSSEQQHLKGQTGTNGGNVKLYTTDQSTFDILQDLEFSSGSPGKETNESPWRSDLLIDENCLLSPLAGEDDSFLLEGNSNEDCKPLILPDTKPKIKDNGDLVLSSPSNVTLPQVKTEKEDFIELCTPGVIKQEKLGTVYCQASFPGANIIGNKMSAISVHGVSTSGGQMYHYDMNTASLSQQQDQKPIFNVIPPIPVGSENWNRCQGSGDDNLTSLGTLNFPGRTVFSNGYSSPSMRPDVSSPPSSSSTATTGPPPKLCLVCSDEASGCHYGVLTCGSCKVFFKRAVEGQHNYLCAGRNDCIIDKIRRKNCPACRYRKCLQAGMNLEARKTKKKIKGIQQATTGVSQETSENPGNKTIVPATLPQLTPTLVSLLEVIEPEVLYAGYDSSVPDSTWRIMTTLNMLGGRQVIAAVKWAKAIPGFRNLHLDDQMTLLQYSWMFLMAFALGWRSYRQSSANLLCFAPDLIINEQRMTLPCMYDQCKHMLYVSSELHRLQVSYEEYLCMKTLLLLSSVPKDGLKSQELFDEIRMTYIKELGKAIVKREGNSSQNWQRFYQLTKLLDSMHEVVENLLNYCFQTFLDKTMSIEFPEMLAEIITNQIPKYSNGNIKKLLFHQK
Assay [3] shares this target. In words: GR-EFC Redistribution (AID 451; calls by dose curve; note: potency is the fitted concentration of half-maximal effect). As to conditions: CHO-K1 GR-EFC translocation, beta-gal luminescence, 2 h. The gist of the method: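 CHO-K1 cells expressing nuclear EA and GR-ED fragments of b-gal; compounds titrated up to 46 uM final, 2 h at 37 C. GR nuclear translocation read as complemented b-gal luminescence after 1 h RT detection.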
Assay [4] has as its target Mitogen-activated protein kinase 10 (Mus musculus) (UniProt Q61831). In words: JNK3 AlphaScreen Assay (AID 530; active = well fitted curve in either direction with a large enough effect, not every such curve was filed as active;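 note: kinase came from lysate of stimulated human HepG2 cells; signal reports phosphorylation of biotinylated GST-cJun 1-79 at Ser73 with 10 µM ATP; series mostly up to about 57 µM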). The procedure, abridged:
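Pre-activated (IL-1β/TNFα) JNK3 in HepG2 lysates phosphorylates biotin-GST-cJun(1-79), 10 uM ATP; anti-phospho-cJun(Ser73) AlphaScreen read at room temperature, pH 7.6 Tris buffer. Compounds pre-incubated 15 min as titrations.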

Assay [5] concerns the target Cytochrome P450 3A4 (Homo sapiens) (UniProt P08684). The assay can be described thus: qHTS Assay for Activators of Cytochrome P450 3A4 (AID 885). Note: nearly all actives have a fitted effect of over 65% in size. The procedure, abridged: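 Quantitative HTS format: compounds preincubated with 20nM human CYP3A4 and Luciferin-PPXE substrate at KM, reaction started by NADPH regeneration, stopped after 60 min, luciferase luminescence read 20 min later.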

Assay [6] has as its target Ubiquitin carboxyl-terminal hydrolase 1 (Homo sapiens) (UniProt O94782). In words: Inhibitors of USP1/UAF1: Pilot qHTS (AID 504865).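 Note: rhodamine fluorescence freed from ubiquitin-rhodamine substrate followed over time; top concentration of the series differs between compounds; nearly all actives have a fitted effect of over 35% in size.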 The gist of the method:
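In 50mM HEPES pH 7.8 containing 0.5mM EDTA, 1mM TCEP, 0.1 mg/ml BSA and 0.01% Tween-20, 1nM USP1/UAF1 is exposed to compound for 15 min, then Ub-Rho (150nM final) is added and fluorescence is read over time.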
In general terms: Quantitative high-throughput screening tests each substance at several concentrations.

Assay [7] concerns the target DNA dC->dU-editing enzyme APOBEC-3G (Homo sapiens) (UniProt Q9HC16). The assay can be described thus: qHTS for inhibitors of Vif-A3G interactions: Validation (AID 588379). The procedure, abridged: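 HeLa cells stably expressing Vif and A3G-eYFP, 700 cells/well, incubated overnight at 37 deg C, then exposed to compound overnight at 37 deg C. Inhibition of Vif-mediated degradation read as increased yellow fluorescence (Ex 488/Em 500-530) by laser-scanning cytometry.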

Assay [8] concerns Zika virus NS2B-NS3 protease. In words: Primary screen GU AMC qHTS for Zika virus inhibitors (AID 1347154). Note: nearly all actives have a fitted effect of over 70% in size. The procedure, abridged:
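Unlinked Zika NS2B hydrophilic domain–NS3 protease complex at 25 nM in 10 mM Tris-HCl pH 8.0, 0.01% Tween 20, with an AMC peptide substrate. Fluorescence change (340/450 nm) over 15 min at room temperature, normalized to controls, fitted to 4-parameter Hill.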

Assay [9] can be described thus: Primary qHTS for small molecule stabilizers of the endoplasmic reticulum resident proteome: Secreted ER Calcium Modulated Protein (SERCaMP) assay (AID 1508630). The gist of the method:
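GLuc-SERCaMP-expressing SH-SY5Y cells, pretreated 16 h with compound, are challenged with thapsigargin to empty ER calcium stores; after 4 h, coelenterazine is added directly to the medium and luminescence is imaged.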

For assay [10], the target named is Cytochrome P450 2C19 (Homo sapiens) (UniProt P33261). The assay can be described thus: qHTS Assay for Inhibitors and Substrates of Cytochrome P450 2C19 (AID 899). Note: potency is the fitted concentration of half-maximal effect; nearly all actives have a fitted effect of over 60% in size. The gist of the method: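 Signal comes from luciferase acting on luciferin released by CYP2C19-mediated hydroxylation of Luciferin-H EGE, 10uM (KM). Assay mix: 5nM enzyme, 50mM KPO4; 60 min at 37C with NADPH regeneration. Data normalized against 57uM ketoconazole.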

In assay [11] the target is 3',5'-cyclic-AMP phosphodiesterase 4B (Homo sapiens) (UniProt Q07343). The assay can be described thus: qHTS Assay for Inhibitors of PDE-IV (AID 607; active = well fitted activation curve with a large enough effect in the main read-out, with a control signal flat, not every such curve was filed as active). The procedure, abridged: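 Live HEK293 cells with a modified cyclic nucleotide-gated (CNG) channel report intracellular cAMP via membrane-potential dye fluorescence (ex 535/em 590 nm). Endogenous PDE-IV was targeted. Compounds were tested at up to 22.9 uM final; RO 20-1724 100 uM served as control.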
Sequence of 3',5'-cyclic-AMP phosphodiesterase 4B (Homo sapiens) (Q07343 whole entry, looked up): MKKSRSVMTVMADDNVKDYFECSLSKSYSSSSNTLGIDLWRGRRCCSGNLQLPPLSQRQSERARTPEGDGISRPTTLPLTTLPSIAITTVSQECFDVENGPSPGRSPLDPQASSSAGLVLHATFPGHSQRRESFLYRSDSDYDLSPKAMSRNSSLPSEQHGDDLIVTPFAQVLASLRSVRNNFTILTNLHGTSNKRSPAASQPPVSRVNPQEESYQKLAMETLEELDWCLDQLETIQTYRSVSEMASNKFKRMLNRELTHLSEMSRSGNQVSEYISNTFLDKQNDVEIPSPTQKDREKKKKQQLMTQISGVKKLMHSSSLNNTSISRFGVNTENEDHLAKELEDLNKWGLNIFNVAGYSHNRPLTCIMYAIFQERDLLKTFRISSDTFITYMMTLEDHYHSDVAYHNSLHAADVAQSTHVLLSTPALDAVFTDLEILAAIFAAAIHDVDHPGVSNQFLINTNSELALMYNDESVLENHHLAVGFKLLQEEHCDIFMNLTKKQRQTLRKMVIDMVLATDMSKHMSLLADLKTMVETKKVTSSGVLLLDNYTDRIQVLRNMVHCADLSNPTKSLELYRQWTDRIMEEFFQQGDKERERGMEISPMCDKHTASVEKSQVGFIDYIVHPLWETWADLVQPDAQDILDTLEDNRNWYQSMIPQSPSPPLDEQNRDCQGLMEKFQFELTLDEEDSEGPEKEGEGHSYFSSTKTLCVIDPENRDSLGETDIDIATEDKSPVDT

For assay [12], the target named is Cytochrome P450 3A4 (Homo sapiens) (UniProt P08684). The assay can be described thus: qHTS Assay for Inhibitors and Substrates of Cytochrome P450 3A4 (AID 884). Note: potency is the fitted concentration of half-maximal effect; nearly all actives have a fitted effect of over 50% in size. The procedure, abridged:
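20 nM human CYP3A4 with 25 uM Luciferin-PPXE (at KM) in 200 mM KPO4, preincubated 10 min with compound; NADPH regeneration started a 60 min RT reaction. Luciferin detected by luminescence, normalized to 57 uM ketoconazole as full inhibition.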

Assay [13] deals with Cytochrome P450 2D6 (Homo sapiens) (UniProt P10635). In words: qHTS Assay for Inhibitors and Substrates of Cytochrome P450 2D6 (AID 891). Note: potency is the fitted concentration of half-maximal effect; nearly all actives have a fitted effect of over 60% in size. The procedure, abridged: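 Human CYP2D6 (5 nM) with 30 uM Luciferin-ME EGE (at Km) in 100 mM KPO4, compound preincubated 10 min, then NADPH regeneration system for 60 min at room temperature. Luciferin read by luminescence; normalized to 1.43 uM quinidine.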

For assay [14], the target named is Pyruvate kinase (Leishmania mexicana) (UniProt Q27686). The assay can be described thus: qHTS Validation Assay for Inhibitors of Leishmania Mexicana Pyruvate Kinase (AID 945). The procedure, abridged: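 Substrate mix (0.5 mM PEP, 0.1 mM ADP, 7 mM MgCl2, 50 mM KCl, pH 7.2 imidazole) received compound by pin tool, then 0.2 nM LmPYK E451W. After 1 h at room temperature, PKLight was added and luminescence measured.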
Sequence of Pyruvate kinase (Leishmania mexicana) (Q27686 2-499 E452W): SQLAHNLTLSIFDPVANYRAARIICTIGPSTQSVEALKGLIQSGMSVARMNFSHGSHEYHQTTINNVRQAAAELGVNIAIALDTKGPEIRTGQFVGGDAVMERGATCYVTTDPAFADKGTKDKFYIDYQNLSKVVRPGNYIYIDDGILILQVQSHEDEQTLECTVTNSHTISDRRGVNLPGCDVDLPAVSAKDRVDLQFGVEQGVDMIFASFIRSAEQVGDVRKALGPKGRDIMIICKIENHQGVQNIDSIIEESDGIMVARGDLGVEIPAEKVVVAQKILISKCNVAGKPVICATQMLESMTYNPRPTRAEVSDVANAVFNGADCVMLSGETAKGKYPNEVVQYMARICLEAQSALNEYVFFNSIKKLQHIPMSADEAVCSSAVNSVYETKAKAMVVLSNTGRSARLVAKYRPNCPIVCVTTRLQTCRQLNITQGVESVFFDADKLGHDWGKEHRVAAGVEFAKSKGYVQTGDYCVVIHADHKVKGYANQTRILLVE

Assay [15] has as its target Pyruvate kinase PKM (Homo sapiens) (UniProt P14618). The assay can be described thus: qHTS Assay for Activators of Human Muscle Pyruvate Kinase (AID 954; active = well fitted curve in the direction sought with a large enough effect, not every such curve was filed as active). The gist of the method: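 Enzyme was run at intermediate activity so both inhibitors and activators could be detected. ATP formed from ADP and PEP by 0.1 nM human PKM2 during a 1 h room-temperature incubation was quantified by coupled luciferase luminescence.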

The target in assay [16] is alpha-glucosidase (Oryza sativa, rice) (UniProt Q653V4). The assay can be described thus: Counterscreen for Glucocerebrosidase Inhibitors: qHTS Assay for Rice alpha-Glucosidase at pH 5.0 (AID 997). The procedure, abridged:
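Rice alpha-glucosidase (4 nM final) with 400 uM 4-methylumbelliferyl-alpha-D-glucopyranoside in citrate buffer pH 5.0, 20 min at room temperature, stopped at pH 10; fluorescence 365/440 nm, compounds 0.7 nM–77 uM, AC50 from Hill fits.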
On the technique in general: The purpose of a counterscreen is to sort out artefacts and off-target activity.

Molecules are shown by their SMILES. Values without a mark were called inactive. Records with an inconclusive call do not appear. Active and inactive are the calls of the source. Unless noted, calls come from the whole dose curve; as a rule, active = well fitted curve in the direction sought with a large enough effect; inconclusive = small, poorly fitted or top-dose-only effect, or another doubt; inactive = no such curve, though single readings can be large; an effect the other way counts as inactive or inconclusive.

Sequence of DNA dC->dU-editing enzyme APOBEC-3G (Homo sapiens) (Q9HC16 whole entry, looked up): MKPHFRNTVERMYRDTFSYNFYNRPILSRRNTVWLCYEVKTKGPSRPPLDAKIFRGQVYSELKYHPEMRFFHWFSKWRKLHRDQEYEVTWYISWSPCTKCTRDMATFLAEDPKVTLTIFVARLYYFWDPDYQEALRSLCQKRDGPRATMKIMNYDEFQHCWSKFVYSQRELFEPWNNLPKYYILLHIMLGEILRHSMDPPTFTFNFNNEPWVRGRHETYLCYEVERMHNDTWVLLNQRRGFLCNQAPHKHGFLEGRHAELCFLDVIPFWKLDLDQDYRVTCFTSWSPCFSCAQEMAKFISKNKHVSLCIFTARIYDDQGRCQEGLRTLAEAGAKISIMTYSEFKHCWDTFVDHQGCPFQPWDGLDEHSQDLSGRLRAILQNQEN
Sequence of Ubiquitin carboxyl-terminal hydrolase 1 (Homo sapiens) (O94782 whole entry, looked up): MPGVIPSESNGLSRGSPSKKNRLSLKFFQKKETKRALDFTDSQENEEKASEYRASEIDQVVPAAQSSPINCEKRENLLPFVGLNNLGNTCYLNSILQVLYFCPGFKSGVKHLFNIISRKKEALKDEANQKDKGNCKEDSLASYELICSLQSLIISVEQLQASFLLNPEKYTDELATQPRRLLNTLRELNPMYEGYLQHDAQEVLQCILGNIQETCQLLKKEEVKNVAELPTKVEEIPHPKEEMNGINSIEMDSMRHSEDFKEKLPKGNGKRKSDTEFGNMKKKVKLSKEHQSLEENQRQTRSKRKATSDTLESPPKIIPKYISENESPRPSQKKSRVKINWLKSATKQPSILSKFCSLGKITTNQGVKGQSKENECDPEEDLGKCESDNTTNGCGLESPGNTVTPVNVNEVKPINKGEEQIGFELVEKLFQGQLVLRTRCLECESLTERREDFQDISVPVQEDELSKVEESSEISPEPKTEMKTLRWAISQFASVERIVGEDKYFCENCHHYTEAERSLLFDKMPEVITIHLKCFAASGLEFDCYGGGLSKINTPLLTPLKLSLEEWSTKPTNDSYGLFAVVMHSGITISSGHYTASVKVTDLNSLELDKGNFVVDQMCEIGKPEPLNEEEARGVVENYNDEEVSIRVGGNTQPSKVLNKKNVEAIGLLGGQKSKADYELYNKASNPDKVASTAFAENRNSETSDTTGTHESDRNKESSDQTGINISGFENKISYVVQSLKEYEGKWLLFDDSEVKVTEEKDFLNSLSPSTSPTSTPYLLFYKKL
Sequence of Cytochrome P450 1A2 (Homo sapiens) (P05177 whole entry, looked up): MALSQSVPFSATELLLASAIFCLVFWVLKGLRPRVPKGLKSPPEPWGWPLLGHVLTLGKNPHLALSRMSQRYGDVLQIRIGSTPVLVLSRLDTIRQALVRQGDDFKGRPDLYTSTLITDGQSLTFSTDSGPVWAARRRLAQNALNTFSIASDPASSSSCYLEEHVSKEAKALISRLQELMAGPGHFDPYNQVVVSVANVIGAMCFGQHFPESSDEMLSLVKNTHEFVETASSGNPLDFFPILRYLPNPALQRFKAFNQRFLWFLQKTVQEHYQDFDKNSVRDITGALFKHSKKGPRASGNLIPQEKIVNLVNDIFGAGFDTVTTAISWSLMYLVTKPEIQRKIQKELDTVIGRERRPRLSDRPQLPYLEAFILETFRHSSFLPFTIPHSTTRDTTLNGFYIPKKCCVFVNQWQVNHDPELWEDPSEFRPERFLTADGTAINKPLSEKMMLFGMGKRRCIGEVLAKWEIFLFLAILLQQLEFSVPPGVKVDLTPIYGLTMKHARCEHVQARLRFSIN
Sequence of Cytochrome P450 3A4 (Homo sapiens) (P08684 whole entry, looked up): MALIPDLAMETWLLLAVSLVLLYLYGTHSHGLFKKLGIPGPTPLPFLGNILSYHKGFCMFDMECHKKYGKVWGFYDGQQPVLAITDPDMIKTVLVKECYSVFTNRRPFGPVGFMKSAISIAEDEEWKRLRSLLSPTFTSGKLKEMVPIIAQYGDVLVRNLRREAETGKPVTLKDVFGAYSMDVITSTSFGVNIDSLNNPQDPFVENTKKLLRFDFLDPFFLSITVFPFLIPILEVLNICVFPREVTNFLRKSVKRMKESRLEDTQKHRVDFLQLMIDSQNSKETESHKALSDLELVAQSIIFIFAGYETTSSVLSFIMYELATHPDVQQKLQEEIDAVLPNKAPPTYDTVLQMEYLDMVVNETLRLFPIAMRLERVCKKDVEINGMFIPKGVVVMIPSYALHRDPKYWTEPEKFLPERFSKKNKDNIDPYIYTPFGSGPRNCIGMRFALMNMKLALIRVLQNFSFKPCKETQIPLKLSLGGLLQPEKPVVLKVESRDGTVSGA
Sequence of Pyruvate kinase PKM (Homo sapiens) (P14618 whole entry, looked up): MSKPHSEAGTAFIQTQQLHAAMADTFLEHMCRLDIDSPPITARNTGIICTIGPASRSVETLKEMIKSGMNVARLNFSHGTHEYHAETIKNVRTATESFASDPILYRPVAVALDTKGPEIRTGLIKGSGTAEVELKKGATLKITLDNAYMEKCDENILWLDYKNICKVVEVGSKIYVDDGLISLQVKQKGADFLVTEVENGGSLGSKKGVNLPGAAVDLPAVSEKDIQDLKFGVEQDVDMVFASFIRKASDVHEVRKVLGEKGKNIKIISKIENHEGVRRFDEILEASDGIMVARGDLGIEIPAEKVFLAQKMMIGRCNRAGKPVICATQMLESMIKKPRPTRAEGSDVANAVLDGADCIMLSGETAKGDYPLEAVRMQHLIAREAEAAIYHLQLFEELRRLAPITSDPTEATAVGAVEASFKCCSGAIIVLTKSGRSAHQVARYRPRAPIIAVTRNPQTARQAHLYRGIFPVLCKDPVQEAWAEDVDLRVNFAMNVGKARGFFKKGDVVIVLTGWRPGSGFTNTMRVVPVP

On to `C[C@](O)(C(=O)Nc1ccc(S(=O)(=O)c2ccccc2)cc1)C(F)(F)F`, for which the values for the Potency in assay [1], in assay [2] and in assay [3] were 39.8 µM (active), more than 46 µM and more than 46 µM, respectively. The Potency result in [4], in assay [5], in assay [6], in assay [7], in assay [8] and in assay [9] was “inactive” each time.
As to `CC[C@]1(O)C[C@@H]2CN(CCc3c([nH]c4ccccc34)[C@](C(=O)OC)(c3cc4c(cc3OC)N(C=O)[C@H]3[C@@](O)(C(=O)OC)[C@H](C(=O)OC)[C@@]5(CC)C=CCN6CC[C@]43[C@H]65)C2)C1`, the Potency entry in assay [1], in assay [5], in assay [6], in assay [7], in assay [8] and in assay [9] was “inactive” throughout. Further, the Potency in assay [2] and in assay [3] was more than 46 µM each time.
`O=C(c1ccccc1)[C@@H]1O[C@H]1c1ccc(-c2ccccc2)cc1`: the values for the Potency in assay [1], in assay [2] and in assay [3] were 6.31 µM (active), more than 46 µM and more than 46 µM, respectively. Moreover, the Potency result in assay [4], in assay [7], in assay [8] and in [9] was “inactive” throughout.
For the molecule `CCc1cc2c(c(CC)n1)CCC(=O)N2Cc1ccc(-c2ccccc2-c2nn[nH]n2)cc1`, the Potency entry in assay [1], in assay [4], in [5], in assay [7], in assay [8] and in assay [9] was “inactive” throughout. Besides, the results for the Potency in assay [2], in assay [3] and in [10] were more than 46 µM, more than 46 µM and 5.01 µM (active), respectively.
Take `CC(C)(C)Cn1nc(-c2ccc(Cl)cc2)c2c(N)ncnc21`: the results for the Potency in assay [1], in assay [2] and in assay [3] were 0.158 µM (active), more than 46 µM and more than 46 µM, respectively. Further, the Potency result in assay [6], in assay [7], in assay [8] and in assay [9] was “inactive” each time.
On to `Fc1ccc([C@H]2CCNC[C@H]2COc2ccc3c(c2)OCO3)cc1`, for which the Potency was 3.16 µM (active) in assay [1], more than 46 µM in [2] and more than 46 µM in [3]. For the same molecule, the Potency result in assay [4], in assay [5], in assay [6], in assay [7], in assay [8] and in [9] was “inactive” throughout.
For `COc1cc(OC)c(C(=O)CCCCN2CCC3(CC2)NC(=O)NC3=O)cc1NS(=O)(=O)c1ccc(C(F)(F)F)cc1`, the Potency entry in [1], in [11], in [5], in assay [8] and in [9] was “inactive” throughout. In addition, the Potency in [2] and in [3] was more than 46 µM throughout.
Consider `Cc1noc(NS(=O)(=O)c2cccc3c(N(C)C)cccc23)c1C`, for which the Potency entry in [1], in assay [4], in assay [11], in assay [5], in assay [7] and in assay [8] was “inactive” each time. In [9], the Potency result was “inactive”. The Potency in assay [2] and in assay [3] was more than 46 µM each time.
As to `COc1cc(COc2cc(N)c(Cl)cc2C(=O)CCC2CCN(CCNS(C)(=O)=O)CC2)cc(OC)c1`, the Potency result in assay [1], in assay [4], in [5], in assay [7], in assay [8] and in assay [9] was “inactive” in each case. Also, the Potency is more than 46 µM in assay [2], more than 46 µM in [3], 2 µM (active) in [12] and 0.794 µM (active) in assay [13].
On to `C#C[C@]1(O)CC[C@H]2[C@H]3CCC4=Cc5oncc5C[C@]4(C)[C@@H]3CC[C@]21C`, for which the Potency in assay [1] is 12.6 µM (active); in [2] it was more than 46 µM; in assay [3], more than 46 µM. Moreover, the Potency result in assay [5], in assay [14], in assay [6], in [7], in assay [8] and in assay [9] was “inactive” each time. The molecule was classed as inactive in [15] and in assay [16].
For `c1ccc2sc(N3CCN(Cc4ccc5c(c4)OCO5)CC3)nc2c1`, the Potency in [1] is 1 µM (active); in [2] it was more than 46 µM; in [3], more than 46 µM; in assay [12] it was 0.631 µM (active). Further, the Potency entry in [4], in [5], in assay [6], in [7], in assay [8] and in assay [9] was “inactive” each time.

The values are drawn from PubChem BioAssay (NCATS).
